Pf growth 48h: Primary qHTS for delayed death inhibitors of the malarial parasite plastid, 48 hour incubation; P. falciparum luciferase growth in erythrocytes, 48 h; Potency, µM (series often up to 28.7 µM), hits mostly inhibitors; 310,000 tested, 5.9% active; AID 504832, 2011
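In quantitative HTS format, infected erythrocytes bearing luciferase-reporter parasites were treated for a single generation at 37 C. Luminescence after adding detection reagent served as the growth measure.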
SARS PLpro yeast: qHTS of Yeast-based Assay for SARS-CoV PLP. S. cerevisiae expressing SARS-CoV PLpro, growth rescue. Potency, µM (doses to about 32.9 µM), hits mostly activators. 330,000 tested, 0.19% active. AID 485353, 2010; calls by dose curve; note: nearly all actives have a fitted effect of over 55% in size
Pf growth 96h: Primary qHTS for delayed death inhibitors of the malarial parasite plastid, 96 hour incubation | P. falciparum luciferase reporter growth, 96 h | Potency, µM (highest dose often 28.7 µM), hits mostly inhibitors | 320,000 tested, 6.9% active | AID 504834, 2011
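Parasite growth measured via integrated firefly luciferase reporter in P. falciparum. Infected erythrocytes at 2% hematocrit, 0.05% parasitemia final were treated 96 hours at 37 C under 5% CO2, and luminescence was read.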
NS1 function inh: qHTS Assay for Inhibitors of Influenza NS1 Protein Function | AID 2326, 2010 | 270,000 tested, 0.4% active | Potency, µM (top dose mostly 46.1 µM); calls by dose curve; note: actives are rising curves; nearly all actives have a fitted effect of over 50% in size
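In this qHTS, NS1 from influenza A is expressed in budding yeast, where it slows growth. Cells are switched from glucose to 2% galactose medium (pH 6.0, -URA), treated with compound, and growth recovery is read at OD600.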
Large screens that a line does not name were inactive. Shown are actives, neighbours in structure and some others; about 10% of the full set was active somewhere. Unless noted, calls come from the whole dose curve; as a rule, active = well fitted inhibition curve with a large enough effect; inconclusive = small, poorly fitted or top-dose-only effect, or another doubt; inactive = no such curve, though single readings can be large or run the other way.

COc1ccc(C2Nc3ccccc3C(=O)N2c2ccc(C)cc2)cc1Cn1nc(C)c([N+](=O)[O-])c1C (stereo unspecified)	Pf growth 48h inconclusive, Pf growth 96h inconclusive
COC(=O)c1cc(S(=O)(=O)NC2CCC(C)CC2)cn1C (stereo unspecified)	none
CCCCCCCn1ccc(=N)cc1	Pf growth 48h 0.93µM (no result: Pf growth 96h)
CCCc1nnc(NC(=O)CCC(=O)N2CCN(Cc3ccccc3)CC2)s1	Pf growth 96h inconclusive
O=C(NCc1nc2ccccc2[nH]1)C1=C[C@@H](c2ccc(Br)cc2)C[C@@H](OCCCCO)O1	Pf growth 48h inconclusive, Pf growth 96h inconclusive
CCOC(=O)CN1C(=O)COc2ccc(C(C)(C)C)cc21	Pf growth 96h 0.47µM
Cc1ccc(S(=O)(=O)N(Cc2cc3cc4c(cc3[nH]c2=O)OCCO4)CC2CCCO2)cc1 (stereo unspecified)	none
Cc1ccc(C)c(N(C)C(=O)c2cc3c(=O)[nH]c4ccc(C)cc4c3s2)c1	Pf growth 48h 10µM, Pf growth 96h inconclusive
CCN(CC)c1ccc(NC(=O)c2ccccc2Br)cc1S(=O)(=O)Nc1ccccc1OC	Pf growth 48h 15µM, NS1 function inh inconclusive
COC(=O)C1=C(c2ccc(F)cc2OCc2ccccc2)C[C@@H]2CC[C@H]1N2C(=O)NCc1ccc(C(F)(F)F)cc1	none (no result: Pf growth 48h, Pf growth 96h, NS1 function inh)
CCOC(=O)C1=C(C)N=C2SCCC(=O)N2[C@@H]1c1cccs1	Pf growth 48h 10µM
Cc1ccc(CNC(=O)Cc2nc3nc(C)cc(C)n3n2)cc1	none
COc1cc(C(=O)NC(=S)N(CCc2ccccc2)CCc2ccccc2)cc(OC)c1OC	Pf growth 48h 10µM, SARS PLpro yeast inconclusive, Pf growth 96h 12µM
Clc1ncnc2scc(C3COc4ccccc4O3)c12 (stereo unspecified)	Pf growth 48h 2.94µM, Pf growth 96h 2.62µM
CSc1nc(Cl)c(Cc2ccc(OCC(C)C)cc2)c(N2CCOCC2)n1	Pf growth 48h inconclusive, Pf growth 96h inconclusive
CCOC(=O)N1CCC(NC(=O)CC2C(=O)NCCN2Cc2cccc(F)c2F)CC1 (stereo unspecified)	Pf growth 96h inconclusive
Cc1ccc(S(=O)(=O)N[C@H](CN)C(=O)O)cc1	none (no result: Pf growth 48h, SARS PLpro yeast, Pf growth 96h)
CC/C(=N/Nc1ccccc1C)c1cnnc(SC)n1	Pf growth 48h 4.1µM, Pf growth 96h 2.3µM
CN(c1ccccc1C(=O)NCc1ccccn1)S(C)(=O)=O	Pf growth 48h 15µM (no result: Pf growth 96h)
CCc1nc(SCc2ccc(F)cc2)[nH]c(=O)c1C#N	none
O=C(NCc1nc2ccccc2[nH]1)C1=C[C@@H](c2ccccc2)C[C@@H](OCCCCO)O1	Pf growth 48h 0.0033µM
CCOC(=O)N1CCC(n2c(SCC(=O)N3CCC(C)CC3)nc3ccccc3c2=O)CC1	Pf growth 48h 10.4µM, Pf growth 96h 4.65µM
CN1CCC(N(C)C(=S)Nc2ccc(F)cc2)CC1	none (no result: NS1 function inh)
Cc1cccc(NC(=O)Cn2c(=O)n(CCC(=O)NC3CCCC3)c(=O)c3ccccc32)c1	Pf growth 96h 2.1µM
CC1CCCC(C)N1C(=O)CN1C(=O)c2ccccc2S1(=O)=O (stereo unspecified)	none (no result: NS1 function inh)
C=C(C)CSc1nc2sc3c(c2c(=O)n1-c1ccccc1)CCN(C)C3	Pf growth 48h 1.5µM, Pf growth 96h 0.83µM, NS1 function inh inconclusive
COc1cccc(OCC(O)CN2C(C)CCCC2C)c1 (stereo unspecified)	none
C[C@]12C=CC(=O)C=C1C=C[C@@H]1C2CC[C@]2(C)C(=O)CCC12 (stereo partly specified)	Pf growth 96h inconclusive
COc1ccc2c(CCN)c[nH]c2c1	Pf growth 96h inconclusive (no result: Pf growth 48h)
COc1ccc(OC)c(C2CC(c3ccccc3)=NN2C(=S)Nc2ccccc2)c1 (stereo unspecified)	Pf growth 48h 2.3µM, Pf growth 96h inconclusive
Cc1cccn2c(=O)c3cc(S(=O)(=O)c4ccc(F)cc4)c(=N)n(Cc4ccco4)c3nc12	Pf growth 48h 10µM, Pf growth 96h 15µM
COc1ccc(/C=C(/NC(=O)c2ccccc2)C(=O)N2CCC(C)CC2)cc1	Pf growth 48h inconclusive
CCOc1ccccc1C(C(=O)NC1CCCC1)N(Cc1ccco1)C(=O)CNC(=O)c1ccco1 (stereo unspecified)	Pf growth 48h 8.3µM, Pf growth 96h inconclusive
CCOC(=O)N1CCN(C(=O)/C(=C/c2cccc3ccccc23)NC(=O)c2ccc(OC)cc2)CC1	Pf growth 48h 13µM, Pf growth 96h 9.3µM
O=C(Nc1ccccc1Cc1ccccc1)c1ccncc1	none
CCN(CC)c1nc(C#N)cc(-c2ccc(OC)cc2)n1	Pf growth 48h 13µM, Pf growth 96h 7.4µM
COC(=O)Cn1cc(/C=C/c2cc[n+](C)cc2)c2ccccc21	Pf growth 48h inconclusive
NC(=O)N/N=C/c1ccc([N+](=O)[O-])o1	Pf growth 48h 12µM, Pf growth 96h 5.4µM (no result: SARS PLpro yeast, NS1 function inh)
Cc1cc(C(=O)COC(=O)Cc2n[nH]c(=O)c3ccccc23)c(C)n1-c1ccc2c(c1)OCO2	Pf growth 48h 6.57µM, Pf growth 96h inconclusive
COc1ccccc1C1C2C(=O)N(c3ccccc3)C(=O)C2ON1c1ccccc1 (stereo unspecified)	Pf growth 96h 8.28µM
O=C(NCc1ccccn1)c1ccc(OC2CCN(Cc3ccccc3O)CC2)cc1	Pf growth 48h inconclusive, Pf growth 96h inconclusive
CC(=O)N1c2ccc(S(=O)(=O)NCC3CCC(C(=O)N4CCCC(C)C4)CC3)cc2CC1C (stereo unspecified)	Pf growth 48h inconclusive, Pf growth 96h 1.2µM
CN(C(=O)CSC(=O)c1ccccc1)c1ccccc1	none
CN(C)CCCn1c2c(c(SCC(=O)Nc3nccs3)nc1=O)CCC2	none (no result: NS1 function inh)
COc1ccccc1NC(=O)C1=C(C)Nc2nc(-c3cccs3)nn2C1c1cccnc1 (stereo unspecified)	Pf growth 96h inconclusive (no result: Pf growth 48h)
CC1CCC2(CC1)NC(=O)N(CC(=O)NCCc1ccc(F)cc1)C2=O (stereo unspecified)	none (no result: NS1 function inh)
O=C(N/N=C/c1ccc([N+](=O)[O-])o1)C1CC1	Pf growth 96h 4.1µM
CCN(CC)CCNC(=O)c1cc2cc3ccc(OC)cc3nc2o1	none
Cc1cc(C)n(C(=O)CNC(=O)c2ccc3c(c2)OCCO3)n1	Pf growth 96h 1.85µM
CC1CN=C(Nc2ccccc2)S1 (stereo unspecified)	none
CC(C)CCN(C(=O)Nc1ccc(Cl)cc1)C1CCN(C(C)C)CC1	Pf growth 48h 13µM, Pf growth 96h inconclusive (no result: NS1 function inh)
c1ccc(-c2ccc(C3=Nn4c(nnc4-c4cccs4)SC3)cc2)cc1	Pf growth 48h 9.3µM, Pf growth 96h 13µM
COc1ccc(C(=O)O/N=C(\N)Cc2ccc(Cl)c(Cl)c2)cc1OC	Pf growth 48h 4.15µM
O=C(Nc1ccc(F)c(F)c1)c1ccc2c(c1)OCO2	Pf growth 96h 2.3µM
CCn1ccc(=N)cc1	Pf growth 48h inconclusive, Pf growth 96h 12µM, NS1 function inh inconclusive
CCn1cc(C(=O)N[C@H](C(=O)NCCCN2CCOCC2)C(C)C)c(=O)c2cc3c(cc21)OCO3	Pf growth 48h inconclusive, SARS PLpro yeast inconclusive
COc1ccc(C(=O)O/N=C(\N)Cc2ccc(Cl)cc2)cc1OC	Pf growth 48h 7.38µM, Pf growth 96h 10.4µM
CCN(C(=O)c1cc2c(=O)[nH]c3ccc(C)cc3c2s1)c1ccc(OC)cc1	Pf growth 48h inconclusive, Pf growth 96h 5.2µM
CC(=O)Nc1ccc(C(=O)Nc2ccc3c(c2)OCO3)cc1	Pf growth 96h 2.3µM

Bioassay records deposited in PubChem BioAssay by National Center for Advancing Translational Sciences (NCATS).
